Experimental data as given in PubChem BioAssay (NCI).
About 79,000 compounds went through this panel and 15% of them were active in at least one assay; those are over-represented in the sample as a whole. Rule as the data show it: active = growth inhibition above about 70%; inactive = the rest.

How the values were obtained:
[1] = NCI Yeast Anticancer Drug Screen. Data for the rad50 strain (AID 155);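 also: 0% = growth of vehicle-only cultures of the same strain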; conditions: S. cerevisiae rad50 strain growth inhibition; at 50.0 µM; active compounds read high
Outline: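 A DNA repair-deficient yeast mutant serves as the test organism; compound-induced growth inhibition is calculated against vehicle-treated cells.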

[2] = NCI Yeast Anticancer Drug Screen. Data for the mec2-1 strain (AID 157); conditions: S. cerevisiae mec2-1 strain, at 50.0 µM, active compounds read high
Outline: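 Using mec2-1 yeast: add compound, measure growth, express inhibition versus vehicle-treated cultures.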

[3] = NCI Yeast Anticancer Drug Screen. Data for the sgs1 mgt1 strain (AID 161);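 also: 0% = growth of cultures given vehicle only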; conditions: S. cerevisiae sgs1 mgt1 strain, at 50.0 µM, active compounds read high
Outline: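 Yeast cells carrying a defined DNA-repair defect were exposed to test compounds. Growth inhibition was measured relative to vehicle-treated controls.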

[4] = NCI Yeast Anticancer Drug Screen. Data for the cln2 rad14 strain (AID 165);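 also: 0% = growth equal to vehicle treated cultures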; conditions: S. cerevisiae cln2 rad14 strain, at 50.0 µM, active compounds read high
Outline: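 Yeast strain cln2 rad14, bearing defects in cell cycle control and DNA repair, serves as the test system; values reflect growth inhibition compared with vehicle.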

[5] = NCI Yeast Anticancer Drug Screen. Data for the bub3 strain (AID 167); conditions: S. cerevisiae bub3 mutant strain, at 50.0 µM, active compounds read high
Outline: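 Inhibition values come from growth of compound-treated mutant yeast normalised to vehicle-treated controls.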

[6] = NCI Yeast Anticancer Drug Screen. Data for the mlh1 rad18 strain (AID 175); conditions: S. cerevisiae mlh1 rad18 strain growth inhibition; at 50.0 µM; active compounds read high
Outline: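 Steps: expose repair-defective yeast to compound; measure growth; express inhibition against vehicle-treated controls.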

Measured: growth inhibition

Cn1c(=O)c2c(ncn2CCNC(c2ccccc2)c2ccc(Br)cc2)n(C)c1=O (stereo not given)
inactive: [1] 4.55% | [2] 1.55% | [3] 11.3% | [4] -35.3% | [5] 24.1% | [6] 13.6%

COc1ccc(-c2cc(-c3ccco3)c(C#N)c(=S)n2C2OC(COC(C)=O)C(OC(C)=O)C(OC(C)=O)C2OC(C)=O)cc1 (stereo not given)
inactive: [1] 19.6% | [2] -4.25% | [3] 12.7% | [4] -2.75% | [5] 4.25% | [6] 34.2%

COc1ccc(N2C(=O)C3c4[nH]c5ccccc5c4C4CCCCCCCCCCC4C3C2=O)cc1 (stereo not given)
inactive: [1] 9.95% | [2] -19.6% | [3] -3.2% | [4] -65.3% | [5] -26.4% | [6] -4.2%

COC(=O)C(NC(=O)c1ccccc1)C(C)=O (stereo not given)
inactive: [1] 9.5% | [2] -0.7% | [3] -3.4% | [4] -35.4% | [5] -16.9% | [6] 10%

CC(C)C(NC(=O)C(=O)c1c[nH]c2ccc(Cl)cc12)C(=O)O (stereo not given)
inactive: [1] -28.9% | [2] -9.55% | [3] -5.7% | [4] -10% | [5] -10.2% | [6] -1.95%

Cc1cc(N)c(C)c2ccncc12
inactive: [1] -11.4% | [2] 0% | [3] -11.5% | [4] -15.2% | [5] 24.2% | [6] 2.75%

CCOC(=O)C1SC(=Nc2ccc(Cl)cc2Cl)N=C1C (stereo not given)
inactive: [1] -0.75% | [2] -10.3% | [3] 4.4% | [4] -19.2% | [5] -2.85% | [6] -10.8%

CCOC(=O)C(=CC(C)(C)C)C(=O)OCC
inactive: [1] 3.9% | [2] 19.1% | [3] 2.8% | [4] 14.8% | [5] 21.1% | [6] 10%

c1ccc2cc(CCc3cc4ccccc4cn3)ncc2c1
inactive: [1] 10.2% | [2] 11.4% | [3] 7% | [4] -16.1% | [5] 24.4% | [6] 25.6%

Nc1ccc2cc3ccccc3cc2c1
inactive: [1] 12.6% | [2] -20.6% | [3] 1.95% | [4] -18% | [5] 7.35% | [6] 25%

O=C1CSCc2sccc21
inactive: [1] 37% | [2] 26.1% | [3] 6.55% | [4] -14.4% | [5] 17.3% | [6] 2.95%

Cc1ccc(Cl)cc1NC(=O)Nc1cc(Cl)c(Cl)cc1C
inactive: [1] 3.55% | [2] 45% | [3] 43.5% | [4] -2.5% | [5] 45.9% | [6] 33.3%

Cn1c(=O)c2[nH]c(C3CCCCCC3)nc2n(C)c1=O
inactive: [1] 13.6% | [2] -9.7% | [3] -9.4% | [4] -4.1% | [5] 7.25% | [6] -1.8%

Cc1ccc(C(=O)N(C(C)C)C(C)C)cc1N=NN(C)C
inactive: [1] -10% | [2] -30.6% | [3] -31.1% | [4] 12.2% | [5] -20.6% | [6] -23.7%

Nc1cccc2c1-c1ccc([N+](=O)[O-])cc1C2=O
inactive: [1] 7.6% | [2] 18.4% | [3] -6.25% | [4] 5.5% | [5] 5.55% | [6] 4.25%

Oc1ccccc1C=Nc1ccc(I)cc1.Oc1ccccc1C=Nc1ccc(I)cc1.[Co]
inactive: [1] 15.8% | [2] 23.1% | [3] 18.6% | [4] 9.45% | [5] 17.6% | [6] 36.8%

CCOC(=O)c1oc2c(OC)ccc3c2c1CCC3
inactive: [1] 7.7% | [2] 4% | [3] 1.8% | [4] -9.4% | [5] -6.25% | [6] 30.8%

CC[C@H](/C=C/[C@@H](C)[C@H]1CC[C@H]2[C@@H]3CC[C@@H]4CC(=O)CC[C@]4(C)[C@H]3CC[C@]12C)C(C)C
inactive: [1] 29.9% | [2] -13.8% | [3] 9.6% | [4] 1.15% | [5] 35.5% | [6] 34%

Cc1cccc(C)c1NCC1CO1 (stereo not given)
inactive: [1] -17.4% | [2] -14.3% | [3] -6.3% | [4] 13.2% | [5] -17.6% | [6] -11.2%

CN(C)c1cc2ccccc2oc1=O
inactive: [1] 5.3% | [2] -0.75% | [3] -2% | [4] -5.75% | [5] 9% | [6] 6.45%

CC(=O)Nc1ccc(S(=O)(=O)Nc2cccc3ccccc23)cc1
inactive: [1] 23.2% | [2] 7.4% | [3] 18.6% | [4] 42.8% | [5] 57.6% | [6] 21.6%

O=C(OC(c1ccccc1)c1ccccc1)c1ccccc1C(=O)c1ccccc1
inactive: [1] -18.6% | [2] -15.1% | [3] -21% | [4] -16.6% | [5] -3.25% | [6] -36.1%

COC(=O)CC(=O)C[P+](c1ccccc1)(c1ccccc1)c1ccccc1
inactive: [1] 6.5% | [2] -19.1% | [3] 14.8% | [4] 18.4% | [5] -18.1% | [6] 5.4%

CC[N+]1(C)CC2CCC1C2 (stereo not given)
inactive: [1] 4.55% | [2] 17.1% | [3] 14.5% | [4] -39.9% | [5] 5.85% | [6] -11.8%

CC(=O)NC1C(O)C(NC(C)=O)C(OC(C)=O)C(OC(C)=O)C1OC(C)=O (stereo not given)
inactive: [1] 33.4% | [2] -9.7% | [3] 4.1% | [4] -15.4% | [5] -0.15% | [6] 1.35%

O=C(O)c1cc2cc(S(=O)(=O)O)ccc2cc1O
inactive: [1] 4% | [2] -0.95% | [3] -6.9% | [4] -25.2% | [5] -11.8% | [6] 30.4%

Nc1[nH]c(=O)nc2snnc12
inactive: [1] 2.35% | [2] -2.3% | [3] 14.9% | [4] 16.3% | [5] 6.1% | [6] -57.9%

CCn1cc(C(=O)O)c(=O)c2ccc(-c3ccncc3)cc21
inactive: [1] 3.35% | [2] 8.7% | [3] 5.75% | [4] -7.85% | [5] 17% | [6] 11.4%

CCOC(=O)CCC(NC(=O)c1ccc(N=Cc2nc3ccccc3nc2-c2ccccc2)cc1)C(=O)OCC (stereo not given)
inactive: [1] 4.35% | [2] 0.95% | [3] 6.8% | [4] 14.5% | [5] 11.8% | [6] -7.7%

c1ccc2c(c1)cnc1cc3c(cc12)ncc1ccccc13
inactive: [1] 8.05% | [2] 19.9% | [3] 9.3% | [4] 14.8% | [5] -6.45% | [6] 28.8%

O=C(Nc1ccc(Cl)c(Cl)c1)Oc1ccc(Cl)cc1C(=O)Nc1ccccc1
inactive: [1] -13.8% | [2] -2.6% | [3] 29.1% | [4] -7.4% | [5] 28.1% | [6] 37.6%

COc1ccc(C(=O)N2CCOCC2)cc1
inactive: [1] -8% | [2] -16.6% | [3] -0.9% | [4] 31.9% | [5] -3.05% | [6] -10.6%

CC1=Nc2cc(C)c(C)cc2NC(=O)C1
inactive: [1] -16.8% | [2] -43.9% | [3] -6.1% | [4] 20.4% | [5] -21.9% | [6] -1.7%

CS(=O)CCNC(=O)NS(=O)(=O)c1ccc(Cl)cc1 (stereo not given)
inactive: [1] -2% | [2] -18.9% | [3] -11.3% | [4] -10.2% | [5] 3.05% | [6] -3.15%

COc1c(Cl)cc([N+](=O)[O-])cc1C(=O)O
inactive: [1] 6.4% | [2] 25.9% | [3] -3.55% | [4] -15.7% | [5] 15.6% | [6] 16.9%

Cc1cccc(NC(=O)Nc2ccccc2Cl)c1C
inactive: [1] 11.2% | [2] 5.15% | [3] 0.65% | [4] -3.65% | [5] -2.3% | [6] -9.45%

CN[C@H]1CCc2cc(OC)c(OC)c(OC)c2-c2ccc(O)c(=O)cc21
inactive: [1] 23.8% | [2] -9.45% | [3] 24.8% | [4] -43.5% | [5] 0.3% | [6] 29.7%

O=P(O)(OCCOc1ccccc1)OCCOc1ccccc1
inactive: [1] 6.25% | [2] 10.5% | [3] 8.25% | [4] -24.6% | [5] -11.6% | [6] -12.8%

CCC(=O)c1ccc(OC(=O)Nc2ccc(Cl)cc2[N+](=O)[O-])cc1
inactive: [1] 2.25% | [2] 42.8% | [3] 38.5% | [4] -0.75% | [5] 26.2% | [6] -124%

CC1=C(\C=C/C(C)=C/C=C/C(C)=C/C=N/NC(=O)c2cccnc2)C(C)(C)CCC1
inactive: [1] 2.4% | [2] -7.4% | [3] 33.5% | [4] 41.6% | [5] 30% | [6] 27.6%
